Source: PubChem BioAssay (Tox21)
Results filed as inconclusive are left out. Entries that show only a call come without a potency. The source made the active and inactive calls. Unless noted, calls follow the shape of the full dose curve.

Key:
[1] = Nuclear factor erythroid 2-related factor 2/antioxidant responsive element (Nrf2/ARE) small molecule agonists: qHTS cell viability counter screen in human keratinocytes (AID 1919968; active = well fitted curve in the direction sought with a large enough effect in the repeat runs; an effect the other way counts as inactive or inconclusive; also: nearly all actives have a fitted effect of over 55% in size)
Summary of the method: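 KeratinoSens cells (HaCaT keratinocytes stably carrying an ARE-luciferase reporter) were seeded at 1,500 cells/well and rested 5 h at 37 C/5% CO2. They were then exposed to compounds in DMSO for 23 h. Viability was read by CellTiter-Fluor fluorescence after 1 h.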

[2] = Nuclear factor erythroid 2-related factor 2/antioxidant responsive element (Nrf2/ARE) small molecule agonists: luciferase reporter gene qHTS assay in human keratinocytes (AID 1919969); also: nearly all actives have a fitted effect of over 35% in size; also: potency is read from the fitted curve at half-maximal effect
[3] = target: Gonadotropin-releasing hormone receptor (Homo sapiens) (UniProt P30968); assay: Human gonadotropin-releasing hormone receptor (GnRHR) small molecule agonists, calcium flux assay in GnRHR-HEK293 cells (AID 1920063); also: nearly all actives have a fitted effect of over 35% in size
Summary of the method: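 HEK293 cells stably expressing human GnRHR were plated 18 h at 37 °C, loaded with calcium dye 1 h at 37 °C, then given compound in agonist mode; fluorescence (Ex/Em 480/540) read kinetically for 3 min at 1 s intervals.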

[4] = target: KiSS-1 receptor (Homo sapiens) (UniProt Q969F8); assay: Human kisspeptin (KISS1R) small molecule agonists, calcium flux assay in KISS1R-HEK293 cells (AID 1920064; active = well fitted curve in the direction sought with a large enough effect in the repeat runs; an effect the other way counts as inactive or inconclusive)
Summary of the method: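 HEK293 cells stably expressing human KISS1R were plated 18 h at 37 °C, loaded with calcium dye for 1 h at 37 °C, then given compound by pin tool. Fluorescence (Ex/Em 480/540) was read kinetically for 3 min.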

[5] = G protein-coupled receptor (GPCR) small molecule agonists, calcium flux assay: HEK293 wild type cell line counter screen (AID 1920065)
Summary of the method: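 Cells were plated and cultured 18 h at 37 C/5% CO2, then loaded with calcium dye for 1 h at 37 C. Compounds in DMSO were pin-transferred in agonist mode, and fluorescence (Ex/Em 480/540) was read kinetically for 3 min at 1 s intervals.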

[6] = p53 small molecule agonists, cell-based qHTS assay with human liver microsomes (AID 1963577)
Summary of the method: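 p53RE-bla reporter cells were pre-incubated 5 h at 37 C, then treated with compounds plus human liver microsomes (0.5 mg/mL final) and NADPH (0.5 mg/mL final) for 16 h at 37 C. Beta-lactamase activity was read by LiveBLAzer fluorescence after 2 h at room temperature.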

[7] = p53 small molecule agonists, cell-based qHTS assay with rat liver microsomes (AID 1963578)
Summary of the method: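 p53RE-bla cells were exposed to compounds together with rat liver microsomes (0.5 mg/mL final) and NADPH (0.5 mg/mL final) for 16 h at 37 C, then read by LiveBLAzer beta-lactamase fluorescence after 2 h at room temperature.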

[8] = p53 small molecule agonists, cell-based qHTS assay with human liver microsomes: qHTS cell viability counter screen (AID 1963579); also: nearly all actives have a fitted effect of over 45% in size
Summary of the method: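 p53RE-bla cells (4,000/well) were pre-incubated 5 h at 37 C, then given compounds in DMSO plus human liver microsomes (0.5 mg/mL final) and NADPH (0.5 mg/mL final) for 16 h at 37 C. Viability was read by CellTiter-Glo luminescence.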

[9] = p53 small molecule agonists, cell-based qHTS assay with rat liver microsomes: qHTS cell viability counter screen (AID 1963580); also: nearly all actives have a fitted effect of over 45% in size
Summary of the method: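 HCT-116 p53RE-bla, 4,000 cells/well, 5 h pre-incubation; cpd + rat liver microsomes 0.5 mg/mL + NADPH 0.5 mg/mL (final); 16 h, 37 C; CellTiter-Glo, 30 min RT; luminescence.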

[10] = p53 small molecule agonists, cell-based qHTS assay: qHTS cell viability counter screen (AID 1963581); also: nearly all actives have a fitted effect of over 45% in size
Summary of the method: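 p53RE-bla HCT-116 cells were exposed to compounds for 16 h at 37 C; after the beta-lactamase FRET read in the same wells, CellTiter-Glo was added and luminescence (intracellular ATP) read after 30 min at room temperature.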

[11] = p53 small molecule agonists, cell-based qHTS assay (AID 1963582; active = well fitted activation curve with a large enough effect in the signal ratio in the repeat runs, not every such curve was filed as active; the % refers to the signal ratio)
Summary of the method: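 p53RE-bla beta-lactamase reporter cells rested 5 h at 37 C/5% CO2, then received compounds in DMSO by pin transfer and were incubated 16 h at 37 C. LiveBLAzer B/G FRET substrate was loaded for 2 h at room temperature before fluorescence reading.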

[12] = target: 5-hydroxytryptamine receptor 2A (Homo sapiens) (UniProt P28223); assay: 5-hydroxytryptamine receptor 2A (HTR2A) small molecule antagonists, cell-based qHTS assay (AID 1963586); also: nearly all actives have a fitted effect of over 45% in size
Summary of the method: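 Antagonist-mode intracellular calcium assay: DOI (4 nM) added after 5 min compound pre-incubation at room temperature to dye-loaded HTR2A-CHO cells. Fluorescence followed for 3 min, sampled every second.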

[13] = target: 5-hydroxytryptamine receptor 2A (Homo sapiens) (UniProt P28223); assay: 5-hydroxytryptamine receptor 2A (HTR2A) small molecule agonists, cell-based qHTS assay (AID 1963587); also: nearly all actives have a fitted effect of over 30% in size
Summary of the method: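 Kinetic calcium-flux fluorescence (2 min, 1 sec intervals) after compound addition in agonist mode. HTR2A-CHO cells were cultured 18 h, then dye-loaded 1 h at 37 C.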

[14] = target: Muscarinic acetylcholine receptor M1 (Homo sapiens) (UniProt P11229); assay: Cholinergic receptor muscarinic 1 (CHRM1) small molecule antagonists, cell-based qHTS assay (AID 1963588); also: nearly all actives have a fitted effect of over 40% in size; also: potency is read from the fitted curve at half-maximal effect
Summary of the method: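 CHRM1-CHO calcium-flux assay, antagonist mode. Cells were seeded 18 h, dye-loaded 1 h at 37 C and given compound for 5 min at RT, then acetylcholine was added at 50nM. FDSS fluorescence was read 3 min; 15 concentrations, three runs.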

[15] = target: Muscarinic acetylcholine receptor M1 (Homo sapiens) (UniProt P11229); assay: Cholinergic receptor muscarinic 1 (CHRM1) small molecule agonists, cell-based qHTS assay (AID 1963589); also: nearly all actives have a fitted effect of over 35% in size; also: potency is read from the fitted curve at half-maximal effect
Summary of the method: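 CHO cells stably expressing human CHRM1, seeded 18 h at 37 C/5% CO2, dye-loaded 1 h at 37 C, then given compound in agonist mode; intracellular calcium fluorescence read kinetically at 1 s intervals. Fifteen concentrations, three independent runs.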

[16] = cAMP Responsive Elements (CRE) small molecule agonists, cell-based qHTS assay (AID 1963590)
Summary of the method: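 CRE-bla HEK 293T cells in DMEM with 10% dialyzed FBS, NEAA, pyruvate and 25 mM HEPES were plated 18 h at 37 C/5% CO2, then exposed to compounds in DMSO for 3 h before LiveBLAzer B/G FRET substrate addition.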

[17] = cAMP Responsive Elements (CRE) small molecule antagonists, cell-based qHTS assay (AID 1963591; active = well fitted inhibition curve with a large enough effect in the signal ratio in the repeat runs, not every such curve was filed as active; the % refers to the signal ratio)
Summary of the method: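 CRE-bla HEK293T cells were plated 18 h at 37 °C/5% CO2, pinned with compound in DMSO, then stimulated with NKH477 at 0.25 uM final for 3 h. LiveBLAzer B/G FRET substrate was added and plates incubated 2 h at room temperature.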

[18] = target: Beta-2 adrenergic receptor (Homo sapiens) (UniProt P07550); assay: Adrenergic beta2 receptor (ADRB2) small molecule antagonists, cell-based qHTS assay (AID 1963592); also: series mostly up to about 92 µM; nearly all actives have a fitted effect of over 50% in size
Summary of the method: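 Cells (CHO, stable ADRB2 overexpression) incubated 18-20hr at 37C; compounds added from DMSO; agonist mix (1nM isoproterenol, 100uM IBMX, 25uM Ro-20-1724) added; 0.5hr RT; d2-cAMP and anti-cAMP-cryptate added; 1hr RT; 665/615 nm read.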

[19] = target: D(2) dopamine receptor (Homo sapiens) (UniProt P14416); assay: Dopamine D2 receptor (DRD2) small molecule agonists, cell-based qHTS assay (AID 1963594); also: nearly all actives have a fitted effect of over 35% in size
Summary of the method: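 cAMP accumulation in DRD2-HEK293 cells measured by HTRF after 1 h detection; compounds added 10 min before NKH477 (200nM […]) forskolin-analogue stimulation, 30 min at room temperature, with Ro20-1724 present at 0.1 mM final.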

[20] = target: D(2) dopamine receptor (Homo sapiens) (UniProt P14416); assay: Dopamine D2 receptor (DRD2) small molecule antagonists, cell-based qHTS assay (AID 1963595; active = well fitted inhibition curve with a large enough effect in the signal ratio in the repeat runs, with a control signal flat; the % refers to the signal ratio)
Summary of the method: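 In this cell-based antagonist screen, compounds act for 10 min at room temperature before a 30 min challenge with 12 nM quinpirole and 200 nM NKH477. cAMP is quantified by HTRF competition in DRD2-HEK293 cells containing 0.1 mM Ro20-1724.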

Chain of Muscarinic acetylcholine receptor M1 (Homo sapiens) (P11229 whole entry, looked up): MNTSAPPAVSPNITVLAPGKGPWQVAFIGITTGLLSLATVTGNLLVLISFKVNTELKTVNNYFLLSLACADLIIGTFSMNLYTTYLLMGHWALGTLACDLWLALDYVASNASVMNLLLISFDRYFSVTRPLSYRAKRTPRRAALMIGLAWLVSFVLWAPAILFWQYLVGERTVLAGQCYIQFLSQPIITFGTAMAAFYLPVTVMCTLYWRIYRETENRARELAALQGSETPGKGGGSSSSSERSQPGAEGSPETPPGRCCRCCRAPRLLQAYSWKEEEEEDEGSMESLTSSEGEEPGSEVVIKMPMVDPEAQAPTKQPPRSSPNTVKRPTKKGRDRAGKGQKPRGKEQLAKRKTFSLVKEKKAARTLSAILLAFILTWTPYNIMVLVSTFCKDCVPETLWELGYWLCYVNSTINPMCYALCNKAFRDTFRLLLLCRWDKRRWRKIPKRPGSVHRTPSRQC
Chain of Gonadotropin-releasing hormone receptor (Homo sapiens) (P30968 whole entry, looked up): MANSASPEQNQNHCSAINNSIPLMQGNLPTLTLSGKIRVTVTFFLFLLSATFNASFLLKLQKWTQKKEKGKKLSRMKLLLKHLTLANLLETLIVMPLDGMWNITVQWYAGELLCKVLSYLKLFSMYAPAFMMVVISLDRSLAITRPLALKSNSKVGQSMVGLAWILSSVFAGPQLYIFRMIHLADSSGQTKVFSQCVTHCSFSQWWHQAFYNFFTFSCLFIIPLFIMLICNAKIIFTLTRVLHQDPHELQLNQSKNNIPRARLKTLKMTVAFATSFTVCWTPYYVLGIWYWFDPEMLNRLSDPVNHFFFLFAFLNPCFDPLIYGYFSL
Chain of D(2) dopamine receptor (Homo sapiens) (P14416 whole entry, looked up): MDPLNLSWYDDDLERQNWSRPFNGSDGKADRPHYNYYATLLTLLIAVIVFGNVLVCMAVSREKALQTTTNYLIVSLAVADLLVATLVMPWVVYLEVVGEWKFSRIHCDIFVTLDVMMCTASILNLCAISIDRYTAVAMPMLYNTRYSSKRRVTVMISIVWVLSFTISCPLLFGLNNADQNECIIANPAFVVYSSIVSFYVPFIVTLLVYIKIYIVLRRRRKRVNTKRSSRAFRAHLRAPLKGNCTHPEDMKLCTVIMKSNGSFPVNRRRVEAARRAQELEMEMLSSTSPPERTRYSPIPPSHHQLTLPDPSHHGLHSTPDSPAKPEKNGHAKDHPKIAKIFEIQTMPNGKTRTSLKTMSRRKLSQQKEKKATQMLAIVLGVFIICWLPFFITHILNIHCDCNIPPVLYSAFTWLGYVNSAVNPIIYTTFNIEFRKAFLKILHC
Chain of Beta-2 adrenergic receptor (Homo sapiens) (P07550 whole entry, looked up): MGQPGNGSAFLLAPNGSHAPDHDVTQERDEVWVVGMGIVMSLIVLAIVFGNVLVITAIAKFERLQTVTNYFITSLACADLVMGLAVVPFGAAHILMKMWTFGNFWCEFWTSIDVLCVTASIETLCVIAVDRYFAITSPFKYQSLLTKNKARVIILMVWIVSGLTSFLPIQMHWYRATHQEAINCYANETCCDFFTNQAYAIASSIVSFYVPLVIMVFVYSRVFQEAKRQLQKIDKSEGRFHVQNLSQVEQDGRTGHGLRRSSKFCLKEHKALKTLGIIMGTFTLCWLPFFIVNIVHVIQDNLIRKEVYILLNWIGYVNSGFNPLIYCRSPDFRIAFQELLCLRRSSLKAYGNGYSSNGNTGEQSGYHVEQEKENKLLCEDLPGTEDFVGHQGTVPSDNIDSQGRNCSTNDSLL
Chain of KiSS-1 receptor (Homo sapiens) (Q969F8 whole entry, looked up): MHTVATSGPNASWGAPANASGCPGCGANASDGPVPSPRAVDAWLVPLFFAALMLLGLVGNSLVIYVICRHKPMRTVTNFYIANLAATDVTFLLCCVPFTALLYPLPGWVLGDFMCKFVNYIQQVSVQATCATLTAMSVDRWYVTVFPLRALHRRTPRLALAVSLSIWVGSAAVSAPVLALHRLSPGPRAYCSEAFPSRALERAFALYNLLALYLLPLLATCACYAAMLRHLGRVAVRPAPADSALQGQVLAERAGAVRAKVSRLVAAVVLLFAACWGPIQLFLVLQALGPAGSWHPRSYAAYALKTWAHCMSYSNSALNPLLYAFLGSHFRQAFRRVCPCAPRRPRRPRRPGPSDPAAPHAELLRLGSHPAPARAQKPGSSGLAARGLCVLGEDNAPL
Chain of 5-hydroxytryptamine receptor 2A (Homo sapiens) (P28223 whole entry, looked up): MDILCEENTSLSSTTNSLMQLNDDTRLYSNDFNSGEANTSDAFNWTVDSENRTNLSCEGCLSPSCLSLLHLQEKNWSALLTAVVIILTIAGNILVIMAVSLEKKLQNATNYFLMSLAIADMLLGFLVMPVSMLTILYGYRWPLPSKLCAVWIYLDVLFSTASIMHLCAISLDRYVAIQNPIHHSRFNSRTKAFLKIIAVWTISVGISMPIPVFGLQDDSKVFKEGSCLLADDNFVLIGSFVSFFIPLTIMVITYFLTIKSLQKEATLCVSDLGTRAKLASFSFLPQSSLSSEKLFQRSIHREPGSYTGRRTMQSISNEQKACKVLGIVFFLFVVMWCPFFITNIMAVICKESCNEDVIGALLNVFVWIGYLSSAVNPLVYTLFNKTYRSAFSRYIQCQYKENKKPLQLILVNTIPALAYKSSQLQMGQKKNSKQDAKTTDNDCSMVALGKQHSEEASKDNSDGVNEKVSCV

| SMILES | Potency [1] | Potency [2] | Potency [3] | Potency [4] | Potency [5] | Potency [6] | Potency [7] | Potency [8] | Potency [9] | Potency [10] | Potency [11] | Potency [12] | Potency [13] | Potency [14] | Potency [15] | Potency [16] | Potency [17] | Potency [18] | Potency [19] | Potency [20] |
| --- | --- | --- | --- | --- | --- | --- | --- | --- | --- | --- | --- | --- | --- | --- | --- | --- | --- | --- | --- | --- |
| CCCCN(CC)C(=O)SCCC | inactive | inactive | inactive | inactive | inactive | inactive | inactive | inactive | inactive | inactive | inactive | inactive | inactive | inactive | inactive | inactive | inactive | inactive | inactive | inactive |
| O=C(O)C1C(C(=O)O)C2(Cl)C(Cl)=C(Cl)C1(Cl)C2(Cl)Cl (stereo not given) | inactive | inactive | inactive | inactive | inactive | inactive | inactive | inactive | inactive | inactive | inactive | inactive | inactive | inactive | inactive | inactive | inactive | inactive | inactive | inactive |
| CC(C)(O)C#N | inactive | inactive | inactive | inactive | inactive | inactive | inactive | inactive | inactive | inactive | inactive | inactive | inactive | inactive | inactive | inactive | inactive | inactive | inactive | inactive |
| CCCC[N+]1(C)CCCC1 (tested in a mixture with another compound) | inactive | inactive | inactive | inactive | inactive | inactive | inactive | inactive | inactive | inactive | inactive | inactive | inactive | 9.54 µM (active) | 4.96 µM (active) | inactive | inactive | inactive | inactive | inactive |
| CC1(C)C(C=C(Cl)Cl)C1C(=O)OC(C#N)c1cccc(Oc2ccccc2)c1 (stereo not given) | inactive | inactive | inactive | inactive | inactive | inactive | inactive | inactive | inactive | inactive | inactive | inactive | inactive | inactive | inactive | inactive | inactive | inactive | inactive | inactive |
| CC1=C2[C@H]3OC(=O)[C@@H](C)[C@@H]3CC[C@@]2(C)C=CC1=O | inactive | inactive | inactive | inactive | inactive | inactive | inactive | inactive | inactive | inactive | inactive | inactive | inactive | inactive | inactive | inactive | inactive | inactive | inactive | inactive |
| Nc1ccccc1C(=O)O | inactive | inactive | inactive | inactive | inactive | inactive | inactive | inactive | inactive | inactive | inactive | inactive | inactive | inactive | inactive | inactive | inactive | inactive | inactive | inactive |
| CC(C)(OOC(C)(C)c1ccccc1)c1ccccc1 | inactive | 21.7 µM (active) | inactive | inactive | inactive | inactive | inactive | inactive | inactive | inactive | inactive | inactive | inactive | inactive | inactive | inactive | inactive | inactive | inactive | inactive |
| Cl[C@H]1OCCO[C@@H]1Cl | inactive | inactive | inactive | inactive | inactive | inactive | inactive | inactive | inactive | inactive | inactive | inactive | inactive | inactive | inactive | inactive | inactive | inactive | inactive | inactive |
| CCCOC(=O)c1cncn1C(C)c1ccccc1 (stereo not given) | inactive | inactive | inactive | inactive | inactive | inactive | inactive | inactive | inactive | inactive | inactive | inactive | inactive | inactive | inactive | inactive | inactive | inactive | inactive | inactive |
| O=C(Cl)c1ccccc1 | inactive | inactive | inactive | inactive | inactive | inactive | inactive | inactive | inactive | inactive | inactive | inactive | inactive | inactive | inactive | inactive | inactive | inactive | inactive | inactive |
| Nc1ccc(Oc2ccc(N)cc2)cc1 | inactive | inactive | inactive | inactive | inactive | inactive | inactive | inactive | inactive | inactive | inactive | inactive | inactive | inactive | inactive | inactive | inactive | inactive | inactive | inactive |
| CCCCCCCCOC(=O)c1ccc(C(=O)OCCCCCCCC)c(C(=O)OCCCCCCCC)c1 | inactive | inactive | inactive | inactive | inactive | inactive | inactive | inactive | inactive | inactive | inactive | inactive | inactive | inactive | inactive | inactive | inactive | inactive | inactive | inactive |
